Screening results from PubChem BioAssay.
A selection: hits, their analogues and other compounds. The true share with any hit is near 4%.
TROY signal inh: inhibitors of TROY-driven NF-kB signaling, primary screen, Q293 LMP1-TROYcd cells, NF-kB luciferase, uHTS; Q293 LMP1-TROYcd NF-kB luciferase reporter, 4 h; inhibition, % at 10 µM; 360,000 tested, 0.98% active; AID 1347056, 2019;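 active = compounds whose plate-normalised and pattern-corrected inhibition of the luciferase reporter signal at the single screening dose is 50% or more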
HIF-2a inh: HIF-2a reporter inhibitors, primary screen, luminescence, 786-0 RCC cells | 786-0 RCC cells HIF-2a reporter, luciferase luminescence, overnight | inhibition, % at 18.8 µM | 360,000 tested, 0.72% active;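 active = inhibition of the luminescence signal of 40% or more relative to plate controls, in a single-dose primary screen at 18.75 µM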
CF NFkB inh: inhibitors of PAF-induced NF-kB signaling, primary screen, cell-based, GFP fluorescence, uHTS | KKLEB NF-kB-GFP reporter, GFP fluorescence overnight | inhibition, % at 5 µM | 360,000 tested, 0.86% active;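 active = at least 50% inhibition at 5 µM, scaled per plate between neutral and stimulator controls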;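 also: PAF is a Pseudomonas aeruginosa culture filtrate used as stimulus; plate controls were PAF-stimulated DMSO wells for no effect and unstimulated DMSO wells for full effect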
TWEAK Fn14 block: inhibitors of TWEAK-Fn14 signaling, primary screen, luciferase reporter cells, uHTS; TWEAK-stimulated Fn14 reporter cells, luciferase luminescence, 8 h; inhibition, % at 10 µM; 360,000 tested, 2% active; in the data active = inhibition above about 50%
Peg3 prom inh: Peg3 promoter-driven luciferase inhibitors, primary screen, cell-based, HeLa, luciferase luminescence; inhibition, % at 20 µM; 360,000 tested, 1.7% active; HeLa PEG-Prom luciferase reporter, overnight;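 active = inhibition of at least 50% at 20 µM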
KKLEB tox: cytotoxicity in KKLEB CF airway cells, primary screen, cytotoxicity control for CF NF-kB inhibitor project, cell-based, uHTS, fluorescence assay plates | 360,000 tested, 0.36% active | activity change (cytotoxicity), % at 5 µM | KKLEB CF airway cells viability, ATPlite luminescence, overnight; stronger effect = lower value; cells stimulated with P. aeruginosa culture filtrate | AID 602141, 2011;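 active = corrected activity change at or below -50% at 5 µM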
* marks the source's active call; other numbers are inactive results; / = no result shown.

SMILES | TROY signal inh | HIF-2a inh | CF NFkB inh | TWEAK Fn14 block | Peg3 prom inh | KKLEB tox
CC1=NN(c2nc(-c3ccc(C)cc3)cs2)C(=O)C1N=Nc1ccc2ccccc2c1 (centres undefined) | -10.5 | -25.0 | -1.8 | 25.0 | -14.0 | -3.2
CO[C@@]12[C@@H]3N[C@@H]3CN1C1=C(C(=O)C(N)=C(C)C1=O)[C@@H]2COC(N)=O | 11.0 | 6.4 | -21.7 | -11.6 | 59.9* | -13.4
COc1ccc(-c2ccc3[nH]c4c(c3c2)CCN2C(=O)[C@@H]([C@H](C)O)[C@@H](N(C)C(=O)Nc3ccc(F)cc3)C[C@@H]42)cc1 | -2.5 | -54.2 | 36.4 | 24.1 | 95.3* | -18.5
C=C1CCC[C@]2(C)C[C@H]3OC(=O)C(CN[C@@H](C)c4ccccc4)[C@H]3CC12 (some centres undefined) | 6.3 | -12.2 | 13.3 | -1.8 | 0.7 | 4.3
Cn1cc(Cl)c(C(=O)Nc2nc3ccccc3s2)n1 | 7.0 | -185.7 | -34.0 | 57.1* | -95.7 | 10.0
CCc1nc(Nc2ccc3c(c2)OCCO3)c2oc3ccccc3c2n1 | 46.4 | -79.5 | -18.0 | 78.7* | 69.2* | -7.7
Cc1ccc(-c2nc(C(=O)NCC3CCCO3)cc3c2[nH]c2ccccc23)cc1 (centres undefined) | 14.9 | -3.3 | 29.5 | 53.1* | 68.1* | -16.7
CS(=O)(=O)N1CCC(C(=O)Nc2cccc(Cl)c2)CC1 | -1.3 | 11.2 | 16.0 | -7.8 | 13.5 | 5.0
Cc1ccc(N2CC(C(=O)NCc3cccnc3)CC2=O)cc1 (centres undefined) | 4.7 | 4.0 | -20.5 | 2.2 | 6.9 | 9.6
O=C(CSc1ncnc2c1oc1ccccc12)Nc1nc2ccccc2s1 | 29.3 | 21.4 | 45.5 | -39.5 | 56.1* | -33.9
CCn1ccnc1CN(C)C(=O)c1ccc(OC2CCN(CCc3ccccc3)CC2)cc1 | -13.5 | 6.5 | -10.0 | -4.5 | -11.9 | -9.4
COc1ccc2c(c1)[nH]c1c(=O)n(/N=C/c3ccc(OC)c(CN4CCCCC4)c3)cnc12 | 2.0 | -15.4 | -0.1 | -19.2 | -23.5 | 3.1
COc1ccc(-c2cc(-c3ccc(C)cc3)nc(SCc3nnc(-c4ccccc4)o3)c2C#N)cc1OC | 15.8 | 12.4 | 45.9 | -52.6 | 37.8 | -70.3*
COC(=O)c1ccc2nc(-c3ccco3)c(Cc3cccc(Cl)c3)n2c1 | -8.4 | -13.0 | / | 23.4 | / | /
Cc1ccc(C)c(/C=C/C(=O)c2ccccc(=O)c2O)c1 | 5.2 | 71.7* | -17.2 | 32.5 | 17.4 | -10.6
COc1ccc2nc3oc(C(=O)NC4CCN(Cc5ccccc5)CC4)cc3cc2c1 | -14.8 | -34.0 | 3.8 | 53.5* | -70.7 | -2.4
COCCNc1nc(NCc2ccc(NC(C)=O)cc2)c2sc(-c3ccccc3)cc2n1 | -68.8 | -28.4 | -37.5 | -52.1 | 25.3 | -53.7*
O=C(NC1CCCCC1)c1ccc2c(c1)OCCO2 | -43.3 | -130.0 | -13.0 | 9.1 | -180.4 | 3.1
O=C(Nc1cccc2c1CCCC2)c1cc([N+](=O)[O-])ccc1Cl | -11.9 | -16.0 | -17.4 | 51.0* | 43.9 | -24.3
COc1cc(/C=N\NC(=O)c2ccc(-c3ccccc3)cc2)cc(Br)c1O | 12.6 | -10.6 | 64.9* | -5.3 | -54.1 | -0.6
COC(CNC(=O)CCc1c(C)nc2c(c(C)nn2-c2ccc(C)cc2)c1C)OC | -8.3 | 1.8 | 4.3 | 20.5 | -3.0 | -0.1
COc1ccc(/C=N/Nc2nc3ccccc3o2)cc1O | -26.4 | -62.8 | 5.1 | 72.0* | -124.3 | 4.0
O=C(N=Nc1c(O)[nH]c2ccc(Br)cc12)c1ccccc1-n1cccc1 | 25.8 | 9.5 | 36.6 | 29.9 | 12.4 | -24.6
Cc1nccn1CC(=O)N/N=C/c1cccs1 | -5.2 | 12.3 | 8.0 | 73.8* | 0.1 | -15.9
NS(=O)(=O)c1ccc(NC(=O)COc2ncnc3sccc23)cc1 | 5.3 | 15.3 | 18.8 | -8.5 | 4.4 | -8.9
COc1cccc(C2=NO[C@@H]3C(=O)N(c4ccc5c(c4)OCCO5)C(=O)[C@H]23)c1OC | 68.9* | 25.9 | -3.0 | 77.3* | 22.2 | 12.7
COc1cccc(NC(=S)NNC(=O)Cn2nc(C(F)F)cc2C(F)F)c1 | -45.1 | -5.0 | 8.8 | -25.5 | -9.4 | -4.6
Cc1ccc(NC(=O)c2cc3c(s2)CCCC3)cc1S(=O)(=O)Nc1ccccc1Cl | 45.6 | 4.7 | 12.9 | 78.5* | 18.8 | -8.2
